Here are results for seven molecules from the supplement of paper PMC9262897, “Low-cost anti-mycobacterial drug discovery using engineered E. coli” (Nature Communications, 2022).

What all share (assay): growth (OD600 after 10 h); higher = more growth (less inhibition)
The test system of assay [1] is E. coli TESEC Alr+ wild-type control. The settings on record: compound 0.1 mM; raw OD600 reference: median of DMSO wells 0.241, cell-free background 0.041. How it is done:
(§1)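 TESEC Mtb Alr E. coli, or the Alr+ wild-type control, in 384-well plates with Prestwick library compounds at 0.1 mM and 1% DMSO, across arabinose induction levels of 1E3 to 1E7 nM. Growth is read as OD600 after 10 h at 37 °C in triplicate biological replicates.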

Assay [2] has as its system E. coli TESEC Mtb Alr. The following applies: compound 0.1 mM. How it is done:
as §1

The test system of the next assay is E. coli TESEC Mtb Asd. The settings on record: compound 0.1 mM. How it is done:
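TESEC E. coli strains in which the native enzyme is deleted and replaced by arabinose-inducible Mtb Asd, DapB, CysH or TrpD, each grown in its selective medium. Strains were screened against the Prestwick library at 0.1 mM and 1% DMSO in 384-well format at low and high arabinose induction. Growth is read as OD600 after 10 h in triplicate.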

Assay [3] concerns E. coli TESEC Alr+ wild-type control. The following applies: compound 0.1 mM; raw OD600 reference: median of DMSO wells 0.49, cell-free background 0.052. How it is done: (§2)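 TESEC Mtb Alr E. coli (ΔaraC ΔtolC ΔentC Δalr ΔdadX, arabinose-inducible Mtb Alr) or the Alr+ wild-type control strain, grown in defined M9-fructose medium without D-alanine in 96-well plates with Prestwick library compounds at 0.1 mM and 1% DMSO. Low Alr induction is 0.1 µM arabinose and high induction is 10 mM arabinose.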

Assay [4] has as its system E. coli TESEC Mtb Alr. The following applies: compound 0.1 mM. How it is done: as §2
The source holds these as a separate data set.

Where [5] appears, read: arabinose 1000 nM, raw OD600 reference: median of DMSO wells 0.294, cell-free background 0.041.
Where [6] appears, read: arabinose 10000 nM, raw OD600 reference: median of DMSO wells 0.264, cell-free background 0.041.
Where [7] appears, read: arabinose 100000 nM, raw OD600 reference: median of DMSO wells 0.201, cell-free background 0.041.
The mark [8] stands for this setting: arabinose 1000000 nM, raw OD600 reference: median of DMSO wells 0.193, cell-free background 0.041.
The mark [9] stands for this setting: arabinose 10000000 nM, raw OD600 reference: median of DMSO wells 0.146, cell-free background 0.041.
[10] abbreviates: arabinose induction (level): High, raw OD600 reference: median of DMSO wells 0.331, cell-free background 0.041.
Where [11] appears, read: arabinose induction (level): Low, raw OD600 reference: median of DMSO wells 0.417, cell-free background 0.041.
Setting [12] is: arabinose 100 nM, raw OD600 reference: median of DMSO wells 0.413, cell-free background 0.052.
Setting [13] is: arabinose 10000000 nM, raw OD600 reference: median of DMSO wells […], cell-free background 0.052.

Counter-ions that a name gives are not always drawn. ± gives the standard deviation of the averaged measurements.

For `Cc1[nH]c(=O)c(C#N)cc1-c1ccncc1` [Milrinone], the growth in assay [1] was 0.199 ± 0.0031; in the assay on E. coli TESEC Mtb Alr [2] (setting [5]), 0.27 ± 0.0094; with E. coli TESEC Mtb Alr [2] (setting [6]), 0.229 ± 0.0033; in the assay on E. coli TESEC Mtb Alr [2] (setting [7]), 0.169 ± 0.018; with E. coli TESEC Mtb Alr [2] (setting [8]) it was 0.136 ± 0.0068; in the assay on E. coli TESEC Mtb Alr [2] (setting [9]), 0.148 ± 0.0037. Besides, the growth turned out to be 0.304 ± 0.06 with E. coli TESEC Mtb Asd (setting [10]); 0.329 ± 0.054 in the assay on E. coli TESEC Mtb Asd (setting [11]); 0.636 ± 0.046 in assay [3]; 0.43 ± 0.0055 with E. coli TESEC Mtb Alr [4] (setting [12]); 0.305 ± 0.0071 in the assay with E. coli TESEC Mtb Alr [4] (setting [13]).

For `Cc1ccc(S(=O)(=O)NC(=O)NN2CC3CCCC3C2)cc1` (configuration not stated) [Gliclazide], the growth was 0.244 ± 0.012 in assay [1]; 0.309 ± 0.0099 in the assay with E. coli TESEC Mtb Alr [2] (setting [5]); 0.271 ± 0.0064 in the assay with E. coli TESEC Mtb Alr [2] (setting [6]); 0.222 ± 0.017 in the assay with E. coli TESEC Mtb Alr [2] (setting [7]); 0.192 ± 0.0036 in the assay with E. coli TESEC Mtb Alr [2] (setting [8]); 0.177 ± 0.0042 in the assay on E. coli TESEC Mtb Alr [2] (setting [9]). Moreover, the growth in the assay with E. coli TESEC Mtb Asd (setting [10]) is 0.298 ± 0.032; in the assay on E. coli TESEC Mtb Asd (setting [11]), 0.364 ± 0.071; in assay [3], 0.518 ± 0.074; in the assay with E. coli TESEC Mtb Alr [4] (setting [12]) it was 0.404 ± 0.02; in the assay with E. coli TESEC Mtb Alr [4] (setting [13]), 0.372 ± 0.0073.

With `CCOC(=O)O[C@]1(C(=O)COC(=O)CC)CC[C@H]2[C@@H]3CCC4=CC(=O)C=C[C@]4(C)[C@H]3[C@@H](O)C[C@@]21C` [Prednicarbate], the growth in assay [1] is 0.201 ± 0.0033; with E. coli TESEC Mtb Alr [2] (setting [5]), 0.268 ± 0.0098; in the assay on E. coli TESEC Mtb Alr [2] (setting [6]), 0.271 ± 0.0029; with E. coli TESEC Mtb Alr [2] (setting [7]), 0.269 ± 0.025; in the assay on E. coli TESEC Mtb Alr [2] (setting [8]), 0.199 ± 0.012; with E. coli TESEC Mtb Alr [2] (setting [9]) it was 0.174 ± 0.013. Also, the growth came out at 0.438 ± 0.024 in the assay with E. coli TESEC Mtb Asd (setting [10]); 0.37 ± 0.053 in the assay on E. coli TESEC Mtb Asd (setting [11]); 0.38 ± 0.015 in assay [3]; 0.401 ± 0.0095 with E. coli TESEC Mtb Alr [4] (setting [12]); 0.28 ± 0.027 in the assay on E. coli TESEC Mtb Alr [4] (setting [13]).

Consider `O=C(NC(Cc1cc(=O)[nH]c2ccccc12)C(=O)O)c1ccc(Cl)cc1` (configuration not stated) [Rebamipide], for which the growth in assay [1] was found to be 0.26 ± 0.0077; in the assay on E. coli TESEC Mtb Alr [2] (setting [5]), 0.314 ± 0.015; in the assay on E. coli TESEC Mtb Alr [2] (setting [6]), 0.259 ± 0.0053; in the assay with E. coli TESEC Mtb Alr [2] (setting [7]) it was 0.211 ± 0.01; with E. coli TESEC Mtb Alr [2] (setting [8]), 0.196 ± 0.0026; with E. coli TESEC Mtb Alr [2] (setting [9]), 0.146 ± 0.0044. Besides, the growth is 0.312 ± 0.035 in the assay on E. coli TESEC Mtb Asd (setting [10]); 0.435 ± 0.058 in the assay with E. coli TESEC Mtb Asd (setting [11]); 0.484 ± 0.068 in assay [3]; 0.409 ± 0.012 with E. coli TESEC Mtb Alr [4] (setting [12]); 0.368 ± 0.014 in the assay with E. coli TESEC Mtb Alr [4] (setting [13]).

For the molecule `CC(C)NCC(O)COc1cccc2[nH]ccc12` (configuration not stated) [Pindolol], the growth in assay [1] came to 0.233 ± 0.0063; in the assay on E. coli TESEC Mtb Alr [2] (setting [5]) it was 0.286 ± 0.024; in the assay with E. coli TESEC Mtb Alr [2] (setting [6]), 0.271 ± 0.014; in the assay on E. coli TESEC Mtb Alr [2] (setting [7]), 0.203 ± 0.0064; in the assay with E. coli TESEC Mtb Alr [2] (setting [8]) it was 0.179 ± 0.0088; in the assay with E. coli TESEC Mtb Alr [2] (setting [9]) it was 0.142 ± 0.00072. In addition, the growth in the assay with E. coli TESEC Mtb Asd (setting [10]) was 0.393 ± 0.0086; in the assay on E. coli TESEC Mtb Asd (setting [11]) it was 0.403 ± 0.021; in assay [3], 0.474 ± 0.048; in the assay with E. coli TESEC Mtb Alr [4] (setting [12]) it was 0.413 ± 0.0051; in the assay with E. coli TESEC Mtb Alr [4] (setting [13]) it was 0.376 ± 0.013.

On to `CC(C)C(=O)Nc1ccc([N+](=O)[O-])c(C(F)(F)F)c1` [Flutamide], for which the growth in assay [1] was 0.191 ± 0.0072; in the assay with E. coli TESEC Mtb Alr [2] (setting [5]), 0.189 ± 0.0088; in the assay with E. coli TESEC Mtb Alr [2] (setting [6]), 0.161 ± 0.0036; with E. coli TESEC Mtb Alr [2] (setting [7]) it was 0.203 ± 0.0051; in the assay with E. coli TESEC Mtb Alr [2] (setting [8]), 0.0619 ± 0.00076; in the assay on E. coli TESEC Mtb Alr [2] (setting [9]), 0.0856 ± 0.0029. Moreover, the growth came out at 0.156 ± 0.024 in the assay on E. coli TESEC Mtb Asd (setting [10]); 0.165 ± 0.01 in the assay on E. coli TESEC Mtb Asd (setting [11]); 0.506 ± 0.0074 in assay [3]; 0.383 ± 0.036 in the assay on E. coli TESEC Mtb Alr [4] (setting [12]); 0.16 ± 0.036 in the assay with E. coli TESEC Mtb Alr [4] (setting [13]).

As for `CN1CCC(=C2c3ccccc3Sc3ccccc32)CC1` [Pimethixene maleate], the growth in assay [1] amounted to 0.0726 ± 0.0016; in the assay on E. coli TESEC Mtb Alr [2] (setting [5]) it was 0.0585 ± 0.013; with E. coli TESEC Mtb Alr [2] (setting [6]), 0.0419 ± 0.00051; in the assay on E. coli TESEC Mtb Alr [2] (setting [7]), 0.0556 ± 0.0055; with E. coli TESEC Mtb Alr [2] (setting [8]), 0.0414 ± 0.00026; in the assay with E. coli TESEC Mtb Alr [2] (setting [9]) it was 0.05003 ± 0.00025. The growth in the assay on E. coli TESEC Mtb Asd (setting [10]) was determined as 0.118 ± 0.028; in the assay on E. coli TESEC Mtb Asd (setting [11]), 0.161 ± 0.0073; in assay [3], 0.0544 ± 0.0021; in the assay on E. coli TESEC Mtb Alr [4] (setting [12]) it was 0.362 ± 0.078; in the assay on E. coli TESEC Mtb Alr [4] (setting [13]) it was 0.0659 ± 0.0097.
